Laboratory results reported in PubChem BioAssay (EPA / NIEHS).
Activity calls are given as the source filed them. How the source made its calls: active means hit-call score of the fitted dose curve at least 0.9, where 1 is the maximum; inactive means score below 0.9.

Legend:
[1] = CCTE_Harrill_HTTr_Apoptosis_DMEM_6hr: (Pilot) CCTE's 6-hour Apoptosis Assessment for the High-Throughput Transcriptomics (HTTr) Platform, in MCF-7 cells cultured in DMEM + 10% fetal bovine serum, Harrill Lab (AID 2283981)
Method in brief: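 Caspase-3/7 activation read by high content imaging with CellEvent Caspase 3/7 Green in MCF-7 cells (DMEM + 10% FBS), 6 h after dosing; eight-point dilution series. Bidirectional fitting relative to DMSO baseline.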

[2] = CCTE_Harrill_HTTr_Apoptosis_DMEM_12hr: (Pilot) CCTE's 12-hour Apoptosis Assessment for the High-Throughput Transcriptomics (HTTr) Platform, in MCF-7 cells cultured in DMEM + 10% fetal bovine serum, Harrill Lab (AID 2283982)
Method in brief: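 MCF-7 cells in DMEM + 10% FBS, exposed 12 h to an eight-point dilution series; caspase-3/7 activation imaged with CellEvent Green. Bidirectional fit versus DMSO.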

[3] = CCTE_Harrill_HTTr_Apoptosis_DMEM_24hr: (Pilot) CCTE's 24-hour Apoptosis Assessment for the High-Throughput Transcriptomics (HTTr) Platform, in MCF-7 cells cultured in DMEM + 10% fetal bovine serum, Harrill Lab (AID 2283983)
Method in brief: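 MCF-7 cells in DMEM + 10% FBS, eight-point dilution series, 24 h exposure. Caspase-3/7 activation imaged by high-content imaging with CellEvent Caspase 3/7 Green. Bidirectional curve fitting against DMSO baseline.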

[4] = CCTE_Harrill_HTTr_Apoptosis_PRF_DMEM_6hr: (Pilot) CCTE's 6-hour Apoptosis Assessment for the High-Throughput Transcriptomics (HTTr) Platform, in MCF-7 cells cultured phenol red-free DMEM + 10% charcoal-stripped fetal bovine serum, Harrill Lab (AID 2283984)
Method in brief: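 MCF-7 cells in phenol red-free DMEM + 10% charcoal-stripped FBS, eight-point dilution series, 6 h exposure. Caspase-3/7 activation imaged by high-content imaging with CellEvent Caspase 3/7 Green; bidirectional fit versus DMSO baseline.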

[5] = CCTE_Harrill_HTTr_Apoptosis_PRF_DMEM_12hr: (Pilot) CCTE's 12-hour Apoptosis Assessment for the High-Throughput Transcriptomics (HTTr) Platform, in MCF-7 cells cultured in phenol red-free DMEM + 10% charcoal-stripped fetal bovine serum, Harrill Lab (AID 2283985)
Text: (§1) This is a cell-based assay that evaluates apoptosis using high content imaging to evaluate activation of caspase-3/7 using the CellEvent Caspase 3/7 Green detection reagent in 384-well format.One of seven assay components measured from the CCTE_Harrill_HTTr_Apoptosis assay. This was part of a pilot experiment. This is a cell-based assay that evaluates apoptosis in MCF-7 cells cultured in phenol red-free DMEM + 10% charcoal-stripped fetal bovine serum. High content imaging is used to evaluate activation of caspase-3/7 using the CellEvent Caspase 3/7 Green detection reagent. Measurements are taken at 12 hours after chemical dosing in 384-well format.The assay component endpoint CCTE_Harrill_HTTr_Apoptosis_PRF_DMEM_12hr was analyzed with bidirectional fitting relation to DMSO as the negative control and baseline of activity. Using a type of viability reporter, gain-of-signal activity can be used to evaluate activation of caspase-3/7 using the CellEvent Caspase 3/7 Green detection reagent to understand changes in apoptosis. To generalize the intended target to other relatable targets, this assay endpoint is annotated to cell cycle, where the subfamily is apoptosis.
Chemicals were tested in MCF7 cells in an eight point dilution series with a twelve hour exposure duration.

[6] = CCTE_Harrill_HTTr_Apoptosis_PRF_DMEM_24hr: (Pilot) CCTE's 24-hour Apoptosis Assessment for the High-Throughput Transcriptomics (HTTr) Platform, in MCF-7 cells cultured in phenol red-free DMEM + 10% charcoal-stripped fetal bovine serum, Harrill Lab (AID 2283986)
Text: as §1, with “24” for “12”, “CCTE_Harrill_HTTr_Apoptosis_PRF_DMEM_24hr” for “CCTE_Harrill_HTTr_Apoptosis_PRF_DMEM_12hr”
Chemicals were tested in MCF7 cells in an eight point dilution series with a twenty-four hour exposure duration.

Measured: outcome

CS(=O)(=O)NC(=O)c1cc(Oc2ccc(C(F)(F)F)cc2Cl)ccc1[N+](=O)[O-]
inactive: [1] | [2] | [3] | [4] | [5] | [6]
